The results in this text go back to PubChem BioAssay (NCATS).

The nature of test [1]: qHTS of pediatric cancer cell lines to identify multiple opportunities for drug repurposing: Primary screen for SK-N-MC cells (AID 1347093).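 For activity change, negative = cytotoxic: series mostly up to about 46 µM; plate controls were DMSO neutral control for no effect and bortezomib for full effect.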 The method in brief:
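Metabolically active cells were quantified by ATP-dependent luminescence (CellTiter-Glo, 15 min at room temperature) following 48 h treatment. Cells had been plated at 500-1,000 per well and settled for 5 h beforehand.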
On the technique in general: Quantitative high-throughput screening tests each substance at several concentrations.

Test [2] in a line: qHTS of pediatric cancer cell lines to identify multiple opportunities for drug repurposing: Primary screen for BT-37 cells (AID 1347094).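 For activity change, negative = cytotoxic: series mostly up to about 57 µM; plate controls were DMSO for no effect and bortezomib for full effect.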 Put shortly:
(§1)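 Following a 5-hour attachment period, cells at 500-1,000/well received compounds and were cultured for 48 hours. CellTiter-Glo was added and luminescence read to estimate viable, metabolically active cells.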

Test [3] is described as follows: qHTS of pediatric cancer cell lines to identify multiple opportunities for drug repurposing: Primary screen for NB-EBc1 cells (AID 1347095).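 For activity change, negative = cytotoxic: plate controls were DMSO neutral control for no effect and bortezomib for full effect.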 Put shortly:
as §1

A short description of test [4]: qHTS of pediatric cancer cell lines to identify multiple opportunities for drug repurposing: Primary screen for U-2 OS cells (AID 1347096).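 For activity change, negative = cytotoxic: plate controls were DMSO wells for no effect and bortezomib positive control wells for full effect.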 Note: nearly all actives have a fitted effect of over 50% in size. Put shortly: (§2)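 Cells (500-1,000/well) in growth media were settled 5 h at 37 degrees C, then given compounds for 48 h. Viability was read as CellTiter-Glo luminescence. Primary runs used MIPE at 11 points (0.78 nM-46 µM) and NPC at 8 points (0.59 nM-46 µM); follow-ups used 11 points.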

Test [5] can be described thus: qHTS of pediatric cancer cell lines to identify multiple opportunities for drug repurposing: Primary screen for Saos-2 cells (AID 1347097). For activity change, negative = cytotoxic: % is set by controls: 0 for no effect and ±100 for the full control effect. Note: nearly all actives have a fitted effect of over 40% in size. Put shortly: as §1
Test [6] can be described thus: qHTS of pediatric cancer cell lines to identify multiple opportunities for drug repurposing: Primary screen for SK-N-SH cells (AID 1347098).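 For activity change, negative = cytotoxic: DMSO served as neutral control and bortezomib at 2.3 µM as positive control; % is set by controls: 0 for no effect and ±100 for the full control effect.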 Note: nearly all actives have a fitted effect of over 65% in size. Put shortly:
(§3)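 Cells (500-1,000/well) rested 5 h, then received compounds for 48 h; metabolically active cells were measured by CellTiter-Glo luminescence. Final concentrations spanned up to 46 µM (MIPE, 11-point) or 0.59 nM-46 µM (NPC, 8-point) in primary screens, 11-point in follow-ups.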

Test [7] in a line: qHTS of pediatric cancer cell lines to identify multiple opportunities for drug repurposing: Primary screen for NB1643 cells (AID 1347099).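 For activity change, negative = cytotoxic: plate controls were DMSO neutral control for no effect and bortezomib positive control for full effect.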 Note: nearly all actives have a fitted effect of over 50% in size. The method in brief: as §1
Test [8] in a line: qHTS of pediatric cancer cell lines to identify multiple opportunities for drug repurposing: Primary screen for LAN-5 cells (AID 1347100).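 For activity change, negative = cytotoxic: plate controls were DMSO neutral control for no effect and bortezomib positive control for full effect.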 Put shortly:
as §2

Test [9] is described as follows: qHTS of pediatric cancer cell lines to identify multiple opportunities for drug repurposing: Primary screen for BT-12 cells (AID 1347101).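 For activity change, negative = cytotoxic: plate controls were DMSO for no effect and bortezomib positive control for full effect.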 Note: nearly all actives have a fitted effect of over 25% in size. Put shortly:
as §3

Test [10] in a line: qHTS of pediatric cancer cell lines to identify multiple opportunities for drug repurposing: Primary screen for Rh18 cells (AID 1347102). For activity change, negative = cytotoxic: % is set by controls: 0 for no effect and ±100 for the full control effect. Note: nearly all actives have a fitted effect of over 65% in size. Put shortly: as §2

The structures appear in SMILES notation. Inconclusive results are not listed. Unmarked numbers belong to inactive results. Calls of active or inactive are those of the source. Calls come from the whole dose curve; as a rule, active = well fitted curve in the direction sought with a large enough effect; inconclusive = small, poorly fitted or top-dose-only effect, or another doubt; inactive = no such curve, though single readings can be large; an effect the other way counts as inactive or inconclusive.
Potency is the fitted concentration of half-maximal effect.

`CCCOc1ccc2c(c1)CC[C@@H]1[C@@H]2CC[C@]2(C)C(OC)CC[C@@H]12` (some centres undefined): the Potency entry in [1], in test [2], in test [3], in [4], in [5] and in [6] was “inactive” in each case. Moreover, the Potency entry in [7], in [8], in [9] and in [10] was “inactive” throughout.

Take `COCCOCC(OC)OC`: the Potency entry in [1], in test [2], in [3], in test [4], in test [5] and in [6] was “inactive” each time. Besides, the Potency entry in test [7], in [8], in test [9] and in test [10] was “inactive” in each case.

With `C[C@@H]1C[C@H]2[C@@H]3CCC4=CC(=O)C=C[C@]4(C)[C@@]3(F)[C@@H](O)C[C@]2(C)[C@@]1(O)C(=O)COC(=O)c1ccncc1`, the Potency entry in test [1], in test [2], in test [3], in test [4], in test [5] and in [6] was “inactive” each time. Also, the Potency result in test [7], in test [8], in test [9] and in test [10] was “inactive” each time.

As for `Oc1ccccc1-c1nnco1`, the Potency result in [1], in test [2], in test [3], in [4], in test [5] and in test [6] was “inactive” each time. Further, the Potency result in test [7], in test [8], in [9] and in test [10] was “inactive” in each case.

Consider `CC1CN(c2cc3c(cc2F)c(=O)c(C(=O)O)cn3-c2ccc(F)cc2F)CCN1` (centres undefined), for which the activity change, negative = cytotoxic in test [1] is 32.9% [at 4.84 µM]; in test [2], 1.04% [at 6.03 µM]; in test [3], 50.8% [at 4.84 µM]; in test [4] it was -4.99% [at 4.84 µM]; in test [5], 39.6% [at 4.84 µM]; in test [6], -4.88% [at 6 µM]. Further, the activity change, negative = cytotoxic in test [7] is -5.39% [at 4.84 µM]; in [8], 1.81% [at 4.84 µM]; in [9] it was -6.89% [at 6.03 µM]; in test [10], -0.484% [at 4.84 µM].

With `O=C(O)Cc1ccc(OCCNC[C@H](O)c2ccccc2)cc1`, the Potency entry in [1], in [2], in test [3], in test [4], in test [5] and in [6] was “inactive” throughout. Moreover, the Potency result in test [7], in test [8], in [9] and in test [10] was “inactive” throughout.

For the compound `CC1(C)OC(=O)Nc2ccc(Br)cc21`, the Potency entry in test [1], in test [2], in test [3], in [4], in test [5] and in test [6] was “inactive” throughout. Also, the Potency result in test [7], in test [8], in [9] and in [10] was “inactive” in each case.

Consider `CC(C)NC(=O)c1ccc(C=O)cc1`, for which the Potency entry in test [1], in test [2], in [3], in test [4], in test [5] and in [6] was “inactive” each time. For the same compound, the Potency result in [7], in [8], in [9] and in test [10] was “inactive” each time.

Take `CCOC(=O)OCC/C(SC(=O)OCC)=C(\C)N(C=O)Cc1cnc(C)nc1N`: the Potency result in test [1], in test [2], in test [3], in [4], in test [5] and in test [6] was “inactive” throughout. The Potency entry in test [7], in test [8], in test [9] and in test [10] was “inactive” each time.

Consider `NS(=O)(=O)c1cc2c(cc1Cl)CN(C1CCCCC1)C2=O`, for which the Potency result in [1], in test [2], in [3], in test [4], in test [5] and in test [6] was “inactive” each time. Also, the Potency entry in test [7], in test [8], in test [9] and in test [10] was “inactive” in each case.

With `CN(CC1(C)CCCO1)S(=O)(=O)c1ccc(Cl)c(S(N)(=O)=O)c1` (centres undefined), the Potency result in test [1], in test [2], in test [3], in test [4], in [5] and in test [6] was “inactive” each time. For the same compound, the Potency result in [7], in [8], in test [9] and in test [10] was “inactive” throughout.

Turning to `Oc1ccccc1`, the Potency entry in test [1], in [2], in test [3], in [4], in test [5] and in test [6] was “inactive” in each case. Moreover, the Potency entry in [7], in test [8], in [9] and in [10] was “inactive” each time.

Consider `Cc1ccc(-c2ccccc2C#N)cc1`, for which the Potency result in [1], in [2], in [3], in [4], in test [5] and in [6] was “inactive” throughout. The Potency result in [7], in [8], in test [9] and in [10] was “inactive” throughout.

As to `CNC[C@H](O)[C@@H](O)[C@H](O)[C@H](O)CO`, the Potency result in test [1], in [2], in [3], in [4], in [5] and in test [6] was “inactive” in each case. Besides, the Potency result in test [7], in [8] and in test [10] was “inactive” throughout.

As for `Brc1ccccc1-c1ccccc1`, the Potency entry in test [1], in [2], in [3], in test [4], in test [5] and in test [6] was “inactive” throughout. The Potency entry in test [7], in test [8], in test [9] and in test [10] was “inactive” throughout.

For `CO[C@@H]1[C@@H](OC)[C@H](C)[C@@](O)(CC(=O)O)O[C@H]1[C@H](C)[C@H]1O[C@@]2(CC[C@@](C)([C@H]3CC[C@@](C)([C@@H]4O[C@@H]([C@H]5O[C@](C)(O)[C@H](C)C[C@@H]5C)C[C@@H]4OC4C[C@H](OC)[C@@H](OC)[C@H](C)O4)O3)O2)C[C@H](O)[C@H]1C` (some centres undefined), the Potency in test [1] is 0.188 µM (active); in [2] it was 0.389 µM (active); in [3], 0.266 µM (active); in [4] it was 8.41 µM (active); in test [5], 5.31 µM (active); in test [6], 2.44 µM (active). In addition, the Potency was 0.841 µM (active) in test [7], 1.06 µM (active) in test [8], 0.347 µM (active) in test [9] and 3.76 µM (active) in [10].

For the compound `CC(=O)N[C@@H](CCC(N)=O)C(=O)O`, the Potency entry in [1], in test [2], in test [3], in test [4], in test [5] and in test [6] was “inactive” each time. For the same compound, the Potency entry in test [7], in test [8], in [9] and in test [10] was “inactive” in each case.

For the compound `Cc1sccc1Br`, the Potency entry in test [1], in test [2], in [3], in test [4], in test [5] and in test [6] was “inactive” in each case. Besides, the Potency entry in [7], in test [8], in test [9] and in [10] was “inactive” in each case.

With `O=C(O)CCC(=O)OC[C@@H](NC(=O)C(Cl)Cl)[C@H](O)c1ccc([N+](=O)[O-])cc1`, the Potency result in [1], in test [2], in [3], in test [4], in [5] and in test [6] was “inactive” each time. Further, the Potency entry in test [7], in test [8], in test [9] and in test [10] was “inactive” throughout.

In the case of `CCC(=O)O[C@H]1[C@H](O[C@@H]2[C@@H](C)[C@H](O[C@H]3C[C@@](C)(OC)[C@@H](O)[C@H](C)O3)[C@@H](C)C(=O)O[C@H](CC)[C@@](C)(O)[C@H](O)[C@@H](C)C(=O)[C@H](C)C[C@@]2(C)O)O[C@H](C)C[C@@H]1N(C)C`, the Potency entry in test [1], in [2], in [3], in test [4], in test [5] and in test [6] was “inactive” each time. The Potency result in test [7], in [8], in test [9] and in test [10] was “inactive” in each case.

With `CN1C(CSCC(F)(F)F)Nc2cc(Cl)c(S(N)(=O)=O)cc2S1(=O)=O` (centres undefined), the Potency entry in test [1], in [2], in test [3], in test [4], in test [5] and in [6] was “inactive” each time. In addition, the Potency entry in test [7], in test [8], in test [9] and in test [10] was “inactive” each time.
